“And” between values parts separate entries of the source, which are not always exact repeats. Identical values can stand only once. Inconclusive results are not listed. The source made the active and inactive calls. Unless noted, calls come from the whole dose curve; as a rule, active = well fitted curve in the direction sought with a large enough effect; inconclusive = small, poorly fitted or top-dose-only effect, or another doubt; inactive = no such curve, though single readings can be large; an effect the other way counts as inactive or inconclusive.
Columns and labels:
[1] = qHTS for differential inhibitors of proliferation of Plasmodium falciparum line 7G8 (AID 1815); details: Plasmodium falciparum 7G8 proliferation inhibition; series mostly up to 28.7 µM;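 note: parasite growth measured after three days of incubation; plate controls were vehicle wells for no effect and reference inhibitor wells for full effect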
[2] = qHTS for differential inhibitors of proliferation of Plasmodium falciparum line GB4 (AID 1816); details: Potency: Plasmodium falciparum GB4 proliferation inhibition; series mostly up to 28.7 µM;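 note: parasite growth measured after 72 h incubation; 0% = vehicle DMSO and -100% = reference inhibitor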
[3] = qHTS for differential inhibitors of proliferation of Plasmodium falciparum line W2 (AID 1883); details: Potency: Plasmodium falciparum W2 proliferation inhibition; series mostly up to 28.7 µM;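 note: parasites grown with compound for 72 h before lysis and staining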; note: potency is the fitted concentration of half-maximal effect;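 for activity change, negative = inhibition: 0% = vehicle wells and -100% = control inhibitor wells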
[4] = target: RecQ-like DNA helicase BLM (Homo sapiens) (UniProt P54132); experiment: qHTS Validation Assay for Inhibitors of Bloom's syndrome helicase (BLM) (AID 2364); details: BLM helicase DNA unwinding, fluorescence, in vitro; series mostly up to 57.1 µM;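 note: plate controls were DMSO vehicle for no effect and enzyme-free control for full effect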
Procedure, shortened: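 BLM 50 nM in 25 mM Tris-HCl pH 8.0, 5 mM NaCl, 2 mM MgCl2, 1 mM DTT, 0.01% Tween-20, 2.5 ug/ml poly(dI-dC); 15 min cpd preinc, RT. Start: 200 nM forked DNA + 2 mM ATP (final). TAMRA read, 2 reads 2 h apart.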

[5] = qHTS drug screen for cell cycle checkpoint inhibitors in PARPi-resistant BRCA-mutant ovarian cancer cell lines. (AID 1963452; calls by dose curve); details: PEO1/OlaR viability, CellTiter-Glo luminescence, 96 h, stronger effect = lower value
Procedure, shortened: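 PEO1, PEO4 and PEO1/OlaR ovarian cancer cells, 600 per well, exposed 96 h at 37C to a dilution series. Viability read by CellTiter-Glo luminescence, normalized to DMSO and empty wells; activity summarized as Z-AUC.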

[6] = qHTS assay to identify inhibitors of the type 1 interferon - major histocompatibility complex class I in skeletal muscle: Counter screen cell viability and HiBit confirmation (AID 1347412); details: iHSKM muscle cells + IFN-b, HiBiT or CellTiter-Glo, 24 h, Viability; note: nearly all actives have a fitted effect of over 60% in size; note: potency is the fitted concentration of half-maximal effect; for activity change, negative = inhibition: % is set by controls: 0 for no effect and ±100 for the full control effect
Procedure, shortened: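 Duplicate plates, pinned identically: one read for HiBiT-tagged endogenous HLA-B luminescence, the other for ATP-content viability via CellTiter Glo. Cells were genome-engineered human myoblasts given 4 ng/ml IFN-b; compounds 12-pt, 1:3 from 46 uM final; 24 hr exposure.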

[7] = AP1 Signaling Pathway (AID 357; active = well fitted curve in either direction with a large enough effect, not every such curve was filed as active;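 note: ME-180 reporter cells stimulated with EGF at its EC50 level; % is set by controls: 0 for no effect and ±100 for the full control effect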); details: ME-180 AP-1-bla reporter, EGF-induced, beta-lactamase ratio, 5 h; at 7.69 µM (top of the series) unless noted
Procedure, shortened: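 Cells are seeded overnight, exposed to compound titrations and an EC50 level of EGF for 5 hours at 37 °C, then loaded with CCF4 dye for 2.5 hours. Beta-lactamase activity under the AP-1 element is read as a blue/green ratio.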

[8] = target: Cytochrome P450 1A2 (Homo sapiens) (UniProt P05177); experiment: p450-cyp1a2 (AID 410; calls by dose curve; note: potency is the fitted concentration of half-maximal effect); details: recombinant CYP1A2, luciferin-ME demethylation, luminescence; series mostly up to 57 µM
Procedure, shortened: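 Luminescent readout of luciferin formed from Luciferin-ME by human CYP1A2; data normalized against complete inhibition by 57 uM furafylline. Enzyme 20nM, substrate 100uM at Km, 100mM KPO4 buffer, 60 min reaction at room temperature.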

[9] = NFAT Signaling Pathway (AID 444; active = well fitted curve in either direction with a large enough effect, not every such curve was filed as active;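 note: carbachol stimulus at about its EC50 of 1 µM final; % is set by controls: 0 for no effect and ±100 for the full control effect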); details: Jurkat NFAT-bla M1, carbachol, beta-lactamase ratio, 5 h; at 7.69 µM (top of the series) unless noted
Procedure, shortened: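 Jurkat cells carrying an NFAT-driven β-lactamase reporter and co-transfected muscarinic M1 receptor were treated with compound plus carbachol (1 uM final, an EC50 level) for 5 h at 37 °C. CCF4 loading followed for 1 h at RT; 460/530 nm ratio gave %activity.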

[10] = Stat Signaling Pathway (AID 446; active = well fitted curve in either direction with a large enough effect, not every such curve was filed as active;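 note: ME-180 cervical cancer cells given 40 pM IL-6 alongside compound; SIE-controlled beta-lactamase reporter measured as 460/530 nm FRET emission ratio; % is set by controls: 0 for no effect and ±100 for the full control effect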); details: ME-180 SIE beta-lactamase reporter, IL-6 stimulated, 5 h; at 7.69 µM (top of the series) unless noted
Procedure, shortened: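 ME-180 cells carrying a SIE-driven beta-lactamase reporter are stimulated with 40 pM IL-6 for 5 h at 37C in the presence of compound. The 460/530 nm FRET substrate ratio is read after 2.5 h at RT. Data are normalised to 300 pM IL-6 and to 125 nM JAK inhibitor controls.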

[11] = target: Glucocorticoid receptor (Homo sapiens) (UniProt P04150); experiment: GR-GFP Redistribution (AID 450;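 active = compounds whose dose series gives a full or clear partial fitted curve of increased nuclear translocation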; note: potency is the fitted concentration of half-maximal effect); details: U2OS GR-GFP nuclear translocation, laser cytometry, 2 h
[12] = target: Glucocorticoid receptor (Homo sapiens) (UniProt P04150); experiment: GR-EFC Redistribution (AID 451; calls by dose curve; note: potency is the fitted concentration of half-maximal effect); details: CHO-K1 GR-EFC translocation, beta-gal luminescence, 2 h
Procedure, shortened: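 CHO-K1 cells stably expressing nuclear-localized β-gal enzyme acceptor and GR fused C-terminally to the enzyme donor fragment; ligand-driven nuclear translocation restores β-gal by complementation. Compounds titrated up to 46 uM final, 2 h at 37 °C; luminescence read.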

[13] = target: Guanine nucleotide-binding protein G(i) subunit alpha-1 (Homo sapiens) (UniProt P63096); experiment: qHTS Assay for Inhibitors of RGS12 GoLoco Motif Activity (Green Fluorophore) (AID 879); details: Galphai1/FITC-RGS12 GoLoco peptide, fluorescence polarization; series mostly up to 57.1 µM;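 note: 0% = labeled peptide with Gαi1 and full inhibition = labeled peptide alone without protein; negative values mean loss of peptide binding seen as reduced polarization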
Procedure, shortened: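 Fluorescence polarization assay: 50 nM Gαi1 with 10 nM FITC-labeled RGS12 GoLoco peptide in 10 mM Tris pH 7.5, 150 mM NaCl, 0.1 mM GDP, 0.05% NP40, 10 min at room temperature with compound.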

[14] = target: Pyruvate kinase (Leishmania mexicana) (UniProt Q27686); experiment: qHTS Validation Assay for Inhibitors of Leishmania Mexicana Pyruvate Kinase (AID 945);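 note: 0% = DMSO only neutral control wells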; details: purified L. mexicana pyruvate kinase, enzyme activity, E451W mutant enzyme; series mostly up to 57.5 µM
Procedure, shortened: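 qHTS eight-point titrations against 0.2 nM LmPYK (E451W) in imidazole buffer pH 7.2 with 0.5 mM PEP, 0.1 mM ADP; 1 h, room temperature. Readout: PKLight luminescence, normalized to neutral DMSO wells.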

[15] = target: Pyruvate kinase PKM (Homo sapiens) (UniProt P14618); experiment: qHTS Assay for Activators of Human Muscle Pyruvate Kinase (AID 954; active = well fitted curve in the direction sought with a large enough effect, not every such curve was filed as active;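 note: 0% = uninhibited enzyme and -100% = no enzyme or full thiadiazolimine inhibition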); details: purified human muscle pyruvate kinase, luciferase-coupled luminescence, 1 h; series mostly up to 57.5 µM
Procedure, shortened: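 Purified human PKM2 (0.1 nM) with 0.5 mM PEP (Km) and 0.1 mM ADP in 50 mM imidazole pH 7.2, KCl, MgCl2, 1 h at room temperature; ATP formed read by coupled luciferase luminescence. Normalized to no-enzyme/110 uM thiadiazolimine inhibition; 0.3 nM enzyme column for activation.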

[16] = target: alpha-glucosidase (Oryza sativa, rice) (UniProt Q653V4); experiment: Counterscreen for Glucocerebrosidase Inhibitors: qHTS Assay for Rice alpha-Glucosidase at pH 5.0 (AID 997); details: rice alpha-glucosidase enzyme activity; series mostly up to 76.9 µM;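 note: 0% = full activity with enzyme and -100% = basal without enzyme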
Procedure, shortened: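 Rice alpha-glucosidase (4 nM final) with 400 uM 4-methylumbelliferyl-alpha-D-glucopyranoside in citrate buffer pH 5.0, 20 min at room temperature, stopped at pH 10; fluorescence 365/440 nm, compounds 0.7 nM–77 uM, AC50 from Hill fits.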

[17] = qHTS Assay for Modulators of Human Peripheral Myelin Protein 22 (PMP22) Expression/Activity (AID 1967; active = well fitted curve in the direction sought with a large enough effect in the signal ratio; the % refers to the signal ratio;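 note: 0% = untreated cells and 100% end not stated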); details: Cell-based PMP22 reporter, dual-color luciferase ratio, 0% = compound-free control cells, mouse Pmp22 promoter in mouse Schwann cells; series mostly up to 115 µM
Procedure, shortened: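 Mouse MSC80 Schwann line, Pmp22 promoter–CBG68 reporter, EF-alpha–CBR internal control. 24h compound exposure, 37 °C/5% CO2, DMEM + 10% FBS. Readout: corrected green/red luminescence ratio, normalized to untreated cells; concentration-response curves fitted and classified.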

[18] = qHTS profiling for inhibitors of Plasmodium falciparum proliferation (AID 504749);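 note: 0% = DMSO vehicle and full inhibition = artemisinin control; nearly all actives have a fitted effect of over 60% in size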; details: P. falciparum in erythrocytes, SYBR Green DNA, 72 h, at 28.7 µM (top of the series)
Procedure, shortened: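 Parasite proliferation within erythrocytes, 72 h exposure. Endpoint: SYBR Green I fluorescence after overnight lysis at room temperature. Controls: 0.29 uM artemisinin, DMSO.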

[19] = target: ATP-dependent DNA helicase Q1 (Homo sapiens) (UniProt P46063); experiment: qHTS Validation Assay for Inhibitors of RecQ-Like Dna Helicase 1 (RECQ1) (AID 2353); details: recombinant RECQ1 helicase DNA unwinding assay; series mostly up to 25.6 µM;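 note: plate controls were DMSO vehicle for no effect and enzyme-free control for full effect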
Procedure, shortened: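 50 nM RECQ1T1 preincubated 15 min with compound in Tris pH 8.0 buffer with MgCl2, DTT, Tween-20 and 2.5 ug/ml poly(dI-dC); started with 200 nM TAMRA/BHQ-2 forked duplex and 2 mM ATP. Unwinding read as fluorescence (525/598 nm), two reads 2 h apart.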

[20] = measured here: PEO1 parental Z-AUC

Chain of RecQ-like DNA helicase BLM (Homo sapiens) (P54132 whole entry, looked up): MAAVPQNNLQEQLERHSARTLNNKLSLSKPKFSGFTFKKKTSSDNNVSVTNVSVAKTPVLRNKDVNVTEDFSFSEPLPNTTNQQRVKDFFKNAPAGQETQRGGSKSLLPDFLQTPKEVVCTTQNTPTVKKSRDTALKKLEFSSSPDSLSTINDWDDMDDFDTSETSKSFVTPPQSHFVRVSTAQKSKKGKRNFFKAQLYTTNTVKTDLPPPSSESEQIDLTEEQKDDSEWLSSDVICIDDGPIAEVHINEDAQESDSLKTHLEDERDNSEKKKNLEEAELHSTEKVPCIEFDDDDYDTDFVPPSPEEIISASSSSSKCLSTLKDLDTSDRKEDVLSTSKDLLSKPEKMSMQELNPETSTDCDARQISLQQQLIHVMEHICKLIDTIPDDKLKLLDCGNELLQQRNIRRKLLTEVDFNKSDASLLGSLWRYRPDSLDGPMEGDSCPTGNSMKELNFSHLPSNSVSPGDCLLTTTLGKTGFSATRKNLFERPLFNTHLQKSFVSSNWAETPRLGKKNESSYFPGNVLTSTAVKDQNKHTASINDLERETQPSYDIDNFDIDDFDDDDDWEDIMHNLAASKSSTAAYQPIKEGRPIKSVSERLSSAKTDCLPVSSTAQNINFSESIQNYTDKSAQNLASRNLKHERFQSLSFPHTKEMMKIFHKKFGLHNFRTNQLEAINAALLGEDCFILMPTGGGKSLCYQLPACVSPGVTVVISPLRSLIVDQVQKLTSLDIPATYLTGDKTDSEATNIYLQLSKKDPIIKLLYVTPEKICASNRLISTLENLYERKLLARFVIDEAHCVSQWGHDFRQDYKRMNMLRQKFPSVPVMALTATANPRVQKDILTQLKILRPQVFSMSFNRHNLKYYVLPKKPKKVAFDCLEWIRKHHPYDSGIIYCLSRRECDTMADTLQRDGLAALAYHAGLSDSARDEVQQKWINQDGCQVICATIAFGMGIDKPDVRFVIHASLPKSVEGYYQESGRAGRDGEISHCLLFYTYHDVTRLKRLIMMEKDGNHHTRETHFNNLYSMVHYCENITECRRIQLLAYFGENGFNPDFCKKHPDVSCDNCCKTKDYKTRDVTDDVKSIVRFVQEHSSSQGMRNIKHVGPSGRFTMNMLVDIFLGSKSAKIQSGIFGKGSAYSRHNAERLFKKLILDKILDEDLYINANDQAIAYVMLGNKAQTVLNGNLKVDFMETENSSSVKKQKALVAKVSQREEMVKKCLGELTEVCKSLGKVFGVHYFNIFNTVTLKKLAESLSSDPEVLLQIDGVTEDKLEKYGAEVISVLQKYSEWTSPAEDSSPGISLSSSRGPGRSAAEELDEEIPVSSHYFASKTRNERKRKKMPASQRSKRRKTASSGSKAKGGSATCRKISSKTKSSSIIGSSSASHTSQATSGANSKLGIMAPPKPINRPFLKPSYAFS
Chain of Cytochrome P450 1A2 (Homo sapiens) (P05177 whole entry, looked up): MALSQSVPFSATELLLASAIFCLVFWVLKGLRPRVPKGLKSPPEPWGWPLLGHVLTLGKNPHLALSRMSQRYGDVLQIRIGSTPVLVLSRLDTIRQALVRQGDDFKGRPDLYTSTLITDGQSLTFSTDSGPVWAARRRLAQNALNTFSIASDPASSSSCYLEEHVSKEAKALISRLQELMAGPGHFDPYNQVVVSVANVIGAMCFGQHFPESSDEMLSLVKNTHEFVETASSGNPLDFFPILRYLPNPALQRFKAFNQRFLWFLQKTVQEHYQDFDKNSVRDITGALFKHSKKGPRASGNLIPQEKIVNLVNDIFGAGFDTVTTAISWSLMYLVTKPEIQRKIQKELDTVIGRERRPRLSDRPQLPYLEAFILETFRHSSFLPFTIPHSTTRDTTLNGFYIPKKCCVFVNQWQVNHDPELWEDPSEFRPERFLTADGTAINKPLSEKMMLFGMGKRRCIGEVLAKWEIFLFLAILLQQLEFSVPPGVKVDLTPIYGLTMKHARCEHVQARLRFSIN
Chain of Glucocorticoid receptor (Homo sapiens) (P04150 whole entry, looked up, the tested form may be a part): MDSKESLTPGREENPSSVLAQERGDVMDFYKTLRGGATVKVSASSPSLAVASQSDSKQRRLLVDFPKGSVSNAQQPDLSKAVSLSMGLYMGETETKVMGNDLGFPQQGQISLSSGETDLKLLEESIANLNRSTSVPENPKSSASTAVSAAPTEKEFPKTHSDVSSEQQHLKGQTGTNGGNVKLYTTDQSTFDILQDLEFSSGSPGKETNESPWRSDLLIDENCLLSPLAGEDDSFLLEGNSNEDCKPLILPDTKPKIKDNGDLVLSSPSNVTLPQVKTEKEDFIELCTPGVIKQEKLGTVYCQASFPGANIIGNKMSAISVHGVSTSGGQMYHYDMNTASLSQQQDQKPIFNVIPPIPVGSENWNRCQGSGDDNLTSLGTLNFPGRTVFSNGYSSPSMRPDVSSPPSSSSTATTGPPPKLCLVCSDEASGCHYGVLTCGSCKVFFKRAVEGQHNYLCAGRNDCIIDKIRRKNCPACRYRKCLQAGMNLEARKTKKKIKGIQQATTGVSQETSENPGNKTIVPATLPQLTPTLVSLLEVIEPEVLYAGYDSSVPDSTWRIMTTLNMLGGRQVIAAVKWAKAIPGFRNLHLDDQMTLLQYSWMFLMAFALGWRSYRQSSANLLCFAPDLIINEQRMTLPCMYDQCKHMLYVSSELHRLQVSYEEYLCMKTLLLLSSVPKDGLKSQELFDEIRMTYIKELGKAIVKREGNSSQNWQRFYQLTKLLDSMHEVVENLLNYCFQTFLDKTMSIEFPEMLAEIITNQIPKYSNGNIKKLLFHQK
Chain of Guanine nucleotide-binding protein G(i) subunit alpha-1 (Homo sapiens) (P63096 whole entry, looked up): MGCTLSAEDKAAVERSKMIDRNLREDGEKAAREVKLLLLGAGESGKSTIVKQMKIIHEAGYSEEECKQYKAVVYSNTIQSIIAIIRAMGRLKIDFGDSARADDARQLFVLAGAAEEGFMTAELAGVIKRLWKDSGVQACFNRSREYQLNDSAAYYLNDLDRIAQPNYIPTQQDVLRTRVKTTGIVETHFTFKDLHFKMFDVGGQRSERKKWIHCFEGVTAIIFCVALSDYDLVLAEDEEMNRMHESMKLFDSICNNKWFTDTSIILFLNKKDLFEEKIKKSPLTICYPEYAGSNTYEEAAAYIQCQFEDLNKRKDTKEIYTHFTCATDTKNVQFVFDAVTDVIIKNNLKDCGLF
Chain of ATP-dependent DNA helicase Q1 (Homo sapiens) (P46063 whole entry, looked up): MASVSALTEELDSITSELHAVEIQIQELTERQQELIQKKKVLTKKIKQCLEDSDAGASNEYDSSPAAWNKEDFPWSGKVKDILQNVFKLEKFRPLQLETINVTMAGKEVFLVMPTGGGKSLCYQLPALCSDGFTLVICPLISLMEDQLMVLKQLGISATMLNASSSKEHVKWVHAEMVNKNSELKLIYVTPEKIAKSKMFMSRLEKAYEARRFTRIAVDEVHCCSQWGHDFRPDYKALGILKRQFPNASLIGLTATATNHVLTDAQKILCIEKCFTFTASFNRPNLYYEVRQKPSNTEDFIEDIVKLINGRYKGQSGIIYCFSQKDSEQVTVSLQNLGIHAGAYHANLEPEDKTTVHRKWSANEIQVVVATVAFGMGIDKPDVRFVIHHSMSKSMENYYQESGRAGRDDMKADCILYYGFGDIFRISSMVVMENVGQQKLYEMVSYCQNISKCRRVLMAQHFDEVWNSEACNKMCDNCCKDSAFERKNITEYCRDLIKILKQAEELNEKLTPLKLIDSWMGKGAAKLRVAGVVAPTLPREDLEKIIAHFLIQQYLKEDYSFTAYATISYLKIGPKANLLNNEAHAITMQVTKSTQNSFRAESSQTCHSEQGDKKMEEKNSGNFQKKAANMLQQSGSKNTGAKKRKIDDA
Chain of Pyruvate kinase PKM (Homo sapiens) (P14618 whole entry, looked up): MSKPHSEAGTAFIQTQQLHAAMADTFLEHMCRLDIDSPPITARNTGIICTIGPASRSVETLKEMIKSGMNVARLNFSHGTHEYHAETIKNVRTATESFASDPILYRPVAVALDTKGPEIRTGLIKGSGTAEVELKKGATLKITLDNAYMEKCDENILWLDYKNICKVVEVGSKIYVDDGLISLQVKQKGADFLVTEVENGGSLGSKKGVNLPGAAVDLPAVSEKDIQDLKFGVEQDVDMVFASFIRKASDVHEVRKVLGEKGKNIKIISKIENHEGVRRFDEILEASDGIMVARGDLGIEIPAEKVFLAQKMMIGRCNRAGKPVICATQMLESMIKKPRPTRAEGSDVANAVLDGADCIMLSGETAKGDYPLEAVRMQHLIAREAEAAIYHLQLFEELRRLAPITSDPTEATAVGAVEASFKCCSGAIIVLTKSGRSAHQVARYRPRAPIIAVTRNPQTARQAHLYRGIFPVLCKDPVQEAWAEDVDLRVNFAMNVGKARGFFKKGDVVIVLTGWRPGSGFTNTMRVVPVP
Chain of Pyruvate kinase (Leishmania mexicana) (Q27686 2-499 E452W): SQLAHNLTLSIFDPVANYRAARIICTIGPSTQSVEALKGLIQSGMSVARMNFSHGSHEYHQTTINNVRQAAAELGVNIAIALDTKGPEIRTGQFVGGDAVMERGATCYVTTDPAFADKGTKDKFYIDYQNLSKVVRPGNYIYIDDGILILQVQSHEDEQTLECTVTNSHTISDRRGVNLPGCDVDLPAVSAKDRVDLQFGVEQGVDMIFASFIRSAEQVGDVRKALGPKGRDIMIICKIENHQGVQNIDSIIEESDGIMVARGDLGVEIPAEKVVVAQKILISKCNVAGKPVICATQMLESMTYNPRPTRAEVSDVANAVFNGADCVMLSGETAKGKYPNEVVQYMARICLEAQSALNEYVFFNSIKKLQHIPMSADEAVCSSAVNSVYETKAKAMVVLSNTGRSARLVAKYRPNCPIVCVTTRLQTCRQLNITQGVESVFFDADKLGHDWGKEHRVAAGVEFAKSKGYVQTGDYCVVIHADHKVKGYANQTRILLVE

NC(=O)C1=CN(C2OC(COP(=O)(O)OP(=O)(O)OC[C@H]3O[C@@H](n4cnc5c(N)ncnc54)[C@H](OP(=O)(O)O)[C@H]3O)C(O)C2O)C=CC1 (stereo partly specified)
inactive: Potency [1] | Potency [2] | Potency [3] | Potency [4]

CCCc1cc(C(=O)N[C@H](Cc2ccc(-c3cccc(OC(F)(F)F)c3)nc2)C(=O)N[C@@H]2CCNC2)sc1C
active: Potency [6] 35.2 µM
inactive: Z-AUC [5] -0.805
-0.801: Z-AUC [5, 20]
-0.851: Z-AUC ([5]; measured here: PEO4 Z-AUC)

Cc1ccccc1N1CCN(S(=O)(=O)C[C@]23CCC(CC2NC(=O)[C@@H](N)CCS(C)(=O)=O)C3(C)C)CC1 (stereo partly specified)
active: Potency [3] 12.6 µM

CC(C)C1NC(=O)[C@H](CCCCN)NC(=O)[C@@H](Cc2c[nH]c3ccccc23)NC(=O)[C@H](Cc2ccc(O)cc2)NC(=O)[C@H](C)N(C)C(=O)[C@H](Cc2ccccc2)NC1=O (stereo partly specified)
inactive: Potency [1] | Potency [2] | Potency [4]

NCCNC(=O)c1ccc(Cl)cc1
inactive: activity change, negative = inhibition [7] -4.17% [at 38 µM] | activity change, negative = inhibition [9] 9.25% [at 38 µM] | activity, negative = inhibition [10] -2.11% [at 38 µM] | Potency [11] > 46 µM | Potency [12] > 46 µM | outcome [13] | Potency [14] | outcome [15] | outcome [16] | Potency [1] | Potency [2] | Potency [3]
active: Potency [8] 12.6 µM and 10 µM

CN=C(N)NCCCC(N)C(=O)O (stereo unspecified)
inactive: Potency [1] | Potency [2] | Potency [3] | outcome [17] | activity, negative = inhibition ([18]; parasite line A) 12.3% | activity, negative = inhibition ([18]; parasite line B) 12.2%

O=C(Cc1ccc(Cl)c(Cl)c1)OCCN1CCCC1
active: Potency [8] 12.6 µM
inactive: activity change, negative = inhibition [7] 17.4% [at 38 µM] | activity change, negative = inhibition [9] -14.7% [at 38 µM] | activity, negative = inhibition [10] 15.9% [at 38 µM] | Potency [11] > 46 µM | Potency [12] > 46 µM | outcome [13] | Potency [14] | outcome [15] | outcome [16] | Potency [1] | Potency [2] | Potency [3] | outcome [17] | Potency [19]

CC(N)=NCCCC(N)C(=O)O (stereo unspecified)
inactive: Potency [1] | Potency [2] | Potency [3] | outcome [17] | Potency [19] | Potency [4]

Nc1nc2c(c(=O)[nH]1)N1CN(c3ccc(C(=O)N[C@@H](CCC(=O)O)C(=O)O)cc3)CC1CN2 (stereo partly specified)
-1.06: Z-AUC [5, 20]
-0.345: Z-AUC ([5]; measured here: PEO4 Z-AUC)
inactive: Z-AUC [5] -1.54 | activity change, negative = inhibition ([6]; at 45.9 µM (top of the series)) -12%
